Measured values published in PubChem BioAssay AID485317 (Broad Institute, 2010).
The campaign covered roughly 290,000 compounds. About 11,000 (3.8%) were called active. The full list was thinned out, with actives kept by preference. Values without a mark were called inactive.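 How the source made its calls: active means mean replicate inhibition above about 79%, with every replicate also reaching it (limit read from the data); inconclusive means only one of the two criteria met; inactive means mean below limit and not every replicate reaching it.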

The molecules below were run against FAD-linked sulfhydryl oxidase ALR (Homo sapiens) (UniProt P55789) (assay: ALR-catalysed DTT oxidation blockers – biochemical, H2O2 detection, HRP-luminol luminescence, single point, primary screen (AID 485317)). Settings: purified ALR, stronger effect = higher value, concentration not given here.
Sequence of FAD-linked sulfhydryl oxidase ALR (Homo sapiens) (P55789 whole entry, looked up): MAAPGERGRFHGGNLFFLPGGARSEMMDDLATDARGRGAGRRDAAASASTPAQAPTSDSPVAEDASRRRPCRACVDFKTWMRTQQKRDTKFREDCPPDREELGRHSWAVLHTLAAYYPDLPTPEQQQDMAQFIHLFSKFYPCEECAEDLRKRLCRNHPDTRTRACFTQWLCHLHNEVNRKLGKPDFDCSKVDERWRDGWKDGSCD

Compound	inhibition
CN1c2ccc([N+](=O)[O-])cc2C(C)(C)C12C=Cc1cc(C(=O)O)ccc1O2 (stereo not given)	97.9% (active)
Cc1ccc(C2C3=C(Nc4[nH]n(-c5ccccc5)c(=O)c42)c2ccccc2C3=O)cc1 (stereo not given)	87.2% (active)
CSc1ncccc1C(=O)Nc1nc2ccc(F)cc2s1	-2.85%
COc1ccc(C(=O)N/N=C2\CCS(=O)(=O)c3ccc(F)cc32)cc1OC	-0.529%
COc1ccc(Cl)cc1C(=O)OCC(=O)NCc1cccs1	-0.428%
COc1ccc(CNc2nc(NCc3ccc(OC)cc3)c3ncn(C4CCCC4)c3n2)cc1	2.44%
COCCNC(=S)N/N=C/c1c(C)[nH]c2ccccc12	98% (active)
COc1ccc(C(=O)Nc2cccc(NC(=O)c3ccc(OC)cc3OC)n2)c(OC)c1	-5.93%
COC(=O)c1ccc(C(NC(=O)OCc2ccccc2)/C(C)=C/[C@@H](C)C(=O)NCc2ccc(OC)c(OC)c2)cc1 (stereo not given in full)	-2.17%
COc1ccc(S(=O)(=O)N2CCN(CC(=O)N3CCOCC3)CC2)cc1OC	-0.297%
Cc1cccc(NC(=O)CN2C(=O)CNC2=O)c1	-1.19%
COc1ccc(S(=O)(=O)N2CCOC23CCN(S(=O)(=O)c2ccc([N+](=O)[O-])cc2)CC3)cc1	0.209%
CCC(=O)c1ccc(OCC(=O)Nc2ccc(N3CCCCC3)cc2)cc1	-9.1%
CN(C)c1ccc(/C=N\S(=O)(=O)c2ccccc2)cc1	0.19%
Cc1nc2ccccc2nc1N/N=C/c1ccc(O)cc1O	95.7% (active)
O=C(COc1ccccc1)N1CCc2ccccc2C1	-0.403%
O=C(OCC1O[C@@H](OC(=O)c2cc(O)c(O)c(O)c2)[C@@H](OC(=O)c2cc(O)c(O)c(O)c2)[C@@H](OC(=O)c2cc(O)c(O)c(O)c2)[C@@H]1OC(=O)c1cc(O)c(O)c(O)c1)c1cc(O)c(O)c(O)c1 (stereo not given in full)	98.8% (active)
Cc1nn(Cc2ccccc2)c(C)c1CNC(=O)c1ccc(F)c(S(=O)(=O)N2CCOCC2)c1	-0.911%
CC(=O)C1=C(O)C(=O)N(c2ccc(S(N)(=O)=O)cc2)C1c1ccccc1F (stereo not given)	-0.498%
Cn1c(N)c(C(=O)COC(=O)/C=C/c2cccc(C(F)(F)F)c2)c(=O)n(C)c1=O	-1.31%
CCOC(=O)c1c(-c2ccc(C)cc2)csc1/N=C(\C)C1=C(O)c2ccccc2C1=O	1.75%
Cc1ccc(NC(=O)c2cnc(SCC(=O)NCC3CCCO3)n(C)c2=O)cc1 (stereo not given)	-10.7%
Cc1cc(Nc2ccc(Cl)cc2)nc(N2CCOCC2)n1	-2.6%

Compound	inhibition
CN(C(=O)CSc1nc(C2CC2)nc2ccccc12)c1nc(-c2ccccc2)cs1	98.6% (active)
C#CCOc1ccc(/C=C2/C(=O)NN(c3ccccc3)C2=O)cc1OC	66.4%
Cc1ccsc1/C=C1\SC(N2CCOCC2)=NC1=O	-15.8%
CCOC(=O)c1sc(NC(=O)C2CSC3(C)CCC(=O)N23)nc1C (stereo not given)	-0.227%
Cc1cc(=O)oc2cc(NC(=O)C(C)Oc3ccccc3)ccc12 (stereo not given)	-2.52%
CC1CCN(C(=O)COC(=O)c2cc(=O)[nH]c3ccccc23)CC1	2.67%
CCn1c(SCc2ccccc2)nc2cc(OC)c(OC)cc2c1=O	-2.54%
Cc1nc2ccccc2c(=O)n1-c1ccc(NS(=O)(=O)c2ccc(F)cc2F)cc1	-10.6%
Cc1nn(C)c(C)c1NS(=O)(=O)c1ccc(OC(F)(F)F)cc1	-3.04%
O=C1COc2ccc(C(=O)COC(=O)CCOc3ccccc3)cc2N1	-1.49%
CNC[C@@H]1Oc2c(NS(C)(=O)=O)cccc2C(=O)N([C@@H](C)CO)C[C@H]1C	6.23%
CNC[C@H]1Oc2c(NC(=O)C3CCCCC3)cccc2C(=O)N([C@H](C)CO)C[C@@H]1C	-1.07%
COc1cc(CC(=O)Nc2nc(-c3ccc(F)c(F)c3)cs2)cc(OC)c1OC	0.225%
COc1ccc(/C=C2\SC(=O)N(CCC(=O)NCCCn3ccnc3)C2=O)cc1	-4.29%
CCCCCCc1cc2cc(-c3nnc(-c4ccccc4)o3)c(=O)oc2cc1O	1.08%
CC1CCN(C(=O)/C(=C\c2ccccc2)NC(=O)c2ccccc2)CC1	8.11%
COc1ccc(C2(O)C(=O)Nc3ccccc32)cc1 (stereo not given)	-1.7%
O=[N+]([O-])c1ccc(N2CCN(CC(O)COc3ccccc3)CC2)cc1 (stereo not given)	6.12%
O=S(=O)(Nc1ccc2cn[nH]c2c1)c1ccccc1	-80.8%
CN(c1ccccc1)S(=O)(=O)c1cc(C(=O)Nc2nc3ccccc3[nH]2)ccc1Cl	94.8% (active)
O=C(CNC(=O)c1n[nH]c2ccccc12)Nc1cc(Cl)ccc1Cl	-1.04%
CCOc1ccc(-c2cc(C(=O)N/N=C/c3ccc(O)cc3)c3ccccc3n2)cc1	1.65%
CCCCn1c(N)c(N(CCOC)C(=O)COc2c(C)cccc2C)c(=O)[nH]c1=O	-2.66%

Compound	inhibition
Nn1c(SCC(=O)Nc2nccs2)nncc1=O	98.8% (active)
Cc1ccc(S(=O)(=O)CC(=O)Nc2nnc(C)s2)cc1	-1.7%
CC(=O)NC1CC2CCCC(C1)N2CC(=O)Nc1ccccc1 (stereo not given)	-9.69%
CC(C)(C)OC(=O)C[C@@H]1C/C=C\C[C@H](CC(=O)N[C@@H](CO)Cc2ccccc2)C(=O)N[C@H](Cc2ccccc2)COC1=O	-0.505%
Cc1ccc(N2C(=O)C3CC3C2=O)cc1 (stereo not given)	-2.01%
Cc1ccc(C(=O)Nc2ccc3c(c2)OCCO3)cc1S(=O)(=O)N1CCOCC1	-6.89%
COc1ccc(N2CCN(CCNC(=O)CCN3C(=O)COc4ccccc43)CC2)cc1	80.3% (active)
CCOC(=O)N1CCN(C(=O)c2cc3c(-c4ccc(Cl)cc4)nn(C)c3s2)CC1	72.2%
CCN(CC)CCn1c2c(c(SCC(=O)Nc3nc4ccccc4s3)nc1=O)CCCC2	98.7% (active)
O=S(=O)(Nc1ccc2nc(-c3ccco3)[nH]c2c1)c1ccccc1	88.8% (active)
COc1ccc(NS(=O)(=O)c2ccc(F)cc2F)cn1	-5.33%
Cc1ccc(-c2nnc(Nc3ccc(C(=O)N(C)C)cc3)c3ccccc23)cc1S(N)(=O)=O	-2.47%
O=C(COC(=O)c1cccc(Cl)c1)NC(=O)NCc1ccccc1	-1.07%
Cc1ccccc1NC(=O)Cc1nc(COC(=O)c2cccnc2Cl)cs1	31.8%
Cc1ccc(S(=O)(=O)N2C3C=CC(C3)C2C(=O)O)cc1 (stereo not given)	89.7% (active)
COc1ccccc1CNC(=O)COC(=O)c1cccs1	20.2%
CC(NS(=O)(=O)c1ccc(OCC(=O)N2CCCC2)cc1)c1ccccc1 (stereo not given)	-2.54%
O=c1oc2ccc(C#CC3(O)CCCCC3)cc2cc1-n1cc(-c2ccsc2)nn1	-6.77%
CCC[C@H]1CCCC/C=C\CCCC(=O)OCCN1C(=O)OC(C)(C)C	-2.32%
CC1CC(=S)Nc2ccccc2N1Cc1ccccc1 (stereo not given)	99% (active)
Cc1ccc(C2CC(=O)NC(SCC(=O)OCc3ccccc3)=C2C#N)o1 (stereo not given)	98.4% (active)
C=CCn1c(=S)[nH]c2scc(-c3ccco3)c2c1=O	98.3% (active)
O=C(O)c1cccc(NC(=O)c2cc(-c3cccc(Cl)c3)nc3ccccc23)c1	98.6% (active)

Compound	inhibition
Cc1nc2c(-c3ccc(F)cc3)c(C)nn2c(C)c1CCC(=O)N1CCN(c2ccccn2)CC1	-13.5%
CCOC(=O)N1CCN(C(=O)c2ccc3c(c2)N(Cc2ccc(C)cc2)CCS3)CC1	93.4% (active)
S=C(NCCc1ccccc1)N1CCCCC1	-4.5%
COc1cc(C(=O)N(C)Cc2cccc(OC)c2OC)ccc1OCC(=O)Nc1cccc(C(F)(F)F)c1	-114%
Cc1ccccc1CSCC(=O)NC(=O)NC(C)(C)C	-23.2%
Cc1cc(C(=O)Nc2nnc(C3CC3)s2)c(C)s1	-0.2%
O=C(Nc1ccc(NC(=O)c2ccccc2F)cc1)c1ccccc1F	-9.75%
COc1ccc(C(=O)NNc2cc(C)nc(NNC(=O)c3ccc(OC)cc3)n2)cc1	12.7%
CC1CCCCC1NC(=O)Cn1c(=O)cnc2ccccc21 (stereo not given)	-5.91%
CCCNC(=O)c1ccc(N2CCC3(CC2)CC(c2cccc(Br)c2)=NO3)c(NC(=O)c2ccco2)c1	6.36%
Cc1csc2nc(O)c(C(=O)NCCN3CCOCC3)c(=O)n12	7.69%
COc1cc(/C=C(\C#N)C(=O)Nc2ccc3ccccc3c2)c([N+](=O)[O-])cc1OC	-17.7%
O=C(CSc1ncn[nH]1)N/N=C/c1ccc(F)cc1	-0.231%
COC(=O)c1ccc(COc2ccc(/C=C/C(=O)c3ccc(OC)c(CSCC(=O)O)c3)cc2OC)cc1	99.4% (active)
O=C(NC1CCCCC1)c1ccc(CNc2c(N3CCOCC3)c(=O)c2=O)cc1	96.3% (active)
CCOC(=O)C1(O)CC(C)=NN1C(=O)c1cccc(Br)c1 (stereo not given)	-4.22%
CN(C)C(=O)c1ccc(NC(=O)COC(=O)c2cc3c(s2)CCCCC3)cc1	-2.4%
CC1CC(C)(C)NC(=S)N1CCC(=O)N1CCN(Cc2ccccc2)CC1 (stereo not given)	-28.3%
Fc1ccccc1/C=N/Nc1cc(N2CCCCC2)ncn1	-6.88%
Cc1nnc(SCC(=O)N2CCN(c3ccccc3)CC2)n1-c1ccccc1	46.1%
COc1ccc(CNC(=O)CNC(=O)c2sc3ccccc3c2Cl)cc1OC	-4.54%
